Measured values: PubChem BioAssay (NCI)
The panel holds about 83,000 compounds, 20% with a hit somewhere; the sample as a whole holds those more often.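 How to read the values: 0–100, growth inhibition (40 = 60% inhibited); 0, no net growth; -100 to 0, cell death (-40 = 40% of starting cells died; -100 = all dead).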 Calls of active or inactive are those of the source.

tested on: OVCAR-8 ovarian; test: NCI-60 one-dose screen, 48 h (100 = growth as untreated, 0 = no growth, -100 = all killed); conditions: 10 µM unless noted
Description: Growth inhibition of the OVCAR-8 human tumor cell line is measured as a screen for anti-cancer activity. Cells are grown in 96 well plates and exposed to the test compound for 48 hours. Compounds are tested at a single concentration, which is 10^-5 M for most compounds. The reported endpoint is percent growth (GI% or GIPRCNT), where numbers from 0 - 100% represent growth inhibition, and numbers from -100% - 0 represent cell death. For example, a value of 40 represents 60% growth inhibition. A value of 0 means no net growth occurred over the course of the experiment. A value of -40 indicates 40% of cells at the beginning of the experiment died by the end of the experiment. A value of -100 means all cells are dead at the end of the experiment.
NCI-60 Human Tumor Cell Lines Screen was performed using the standard one-dose NCI protocol, which is described in more detail at https://dtp.cancer.gov/discovery_development/nci-60/default.htm.
Compounds with GIPRCNT values below 10 were considered active. Activity score was based on GIPRCNT using the following formula: […]
Score is 0 for GIPRCNT values of 100 or above, 50 for GIPRCNT values of 0, and 100 for GIPRCNT values of -100.

Row | Compound | growth
1 | O=c1c2ccccc2cc2n1CCN=C2c1ccccc1 | 101% (inactive)
2 | Cn1ncc2ncc(-c3ccc4ncc(C#N)c(N5CCc6cc(F)c(Cl)cc65)c4c3)cc21 | 38.8% (inactive)
3 | Nc1nc(=O)n([C@H]2C[C@H](O)[C@@H](CO)O2)cc1C=O | 11.3% (inactive)
4 | COc1ccc(/C=N/NC(=O)CSc2nc(-c3cnccn3)cc(-c3cccs3)c2C#N)cc1OC | 84.7% (inactive)
5 | CC(=C(c1ccc(OCCN(C)C)cc1)c1ccc(OCCN(C)C)cc1)c1ccc(Cl)cc1 | -46.9% (active)
6 | NC1[C@H]2CN(c3cnc(C(=O)Nc4cc(F)cc5cccnc45)cn3)C[C@@H]12 (stereo not given in full) | 87.7% (inactive)
7 | N/C(=N\C(N)=N\c1nc2ccccc2s1)c1ccc(Cl)cc1 | 79.5% (inactive)
8 | COc1ccc(-c2cc(-c3ccc(N(C)C)cc3)n3c(n2)nc2ccccc23)cc1 | 39.8% (inactive)
9 | CCCc1[nH]c(-c2cc(N)ccc2Cl)c2c1C(=O)CCCC2 | 96.4% (inactive)
10 | COC(=O)c1cccc(NC2=C(Cl)C(=O)C(C)=C(C)C2=O)c1 | 99.4% (inactive)
11 | C=C(C)[C@@H]1CC[C@]2(COCCCNCCCN)CC[C@]3(C)[C@H](CC[C@@H]4[C@@]5(C)CC[C@H](O)C(C)(C)[C@@H]5CC[C@]43C)[C@@H]12 | -40.4% (active)
12 | CCOC(=O)c1c(NCC(=O)Nc2cccc([N+](=O)[O-])c2)sc(C(C)=O)c1C | -8.65% (active)
13 | N#CC1=C2NCCCNc3oc(nc3C#N)Cc3ccccc3CC(=N1)O2 | 97.4% (inactive)
14 | COC(=O)CNC(=O)c1cccc(-c2cc(=O)c3c(OC)c(OC)c(OC)cc3o2)c1 | 98% (inactive)
15 | O=C1Nc2ccccc2/C1=N\c1nnc(-c2ccccc2)o1 | 102% (inactive)
16 | Cc1ccc(NC2=C(Cl)C(=O)c3nc(C)ccc3C2=O)c(C)c1 | 28.3% (inactive)
17 | C#CCN(C)CCCOc1ccc(NC(=O)CCCCCCCCC(=O)NO)cc1Cl | 53.4% (inactive)
18 | CCn1c2ccc(/C=N/N(C)S(=O)(=O)CCN(C)C)cc2c2cc(/C=N/N(C)S(=O)(=O)CCN(C)C)ccc21 | 48.9% (inactive)
19 | CCOC(=O)C1=C(C)NC(C)=C(C(=O)OCc2ccccc2)C1c1cccc(C#N)c1 (stereo not given) | 48% (inactive)
20 | O=C(CSc1nnc(-c2ccc(Cl)cc2)n1-c1ccccc1)Nc1cccc(F)c1 | 35.7% (inactive)

Row | Compound | growth
21 | CC(=O)/C(N=Nc1ccc2oc(=O)ccc2c1)=C(\C)O | 25.1% (inactive)
22 | CCOC(=O)c1cccc(NC2=C(Cl)C(=O)C(C)=C(C)C2=O)c1 | 98.8% (inactive)
23 | COc1cc2oc(-c3cccc(NC(=O)c4cccc([N+](=O)[O-])c4)c3)cc(=O)c2c(OC)c1OC | 6.56% (active)
24 | C=C(C)[C@@H]1CC[C@]2(C(=O)O)CC[C@]3(C)[C@H](CC[C@@H]4[C@@]5(C)C/C(=C/c6ccccn6)C(=O)C(C)(C)[C@@H]5CC[C@]43C)[C@@H]12 | 32% (inactive)
25 | O=C(Nc1ccc(N=Cc2c(O)[nH]c3ccccc23)cc1)Nc1ccc(S(=O)(=O)Nc2ncccn2)cc1 | 102% (inactive)
26 | COc1ccc2c(c1)c(-c1nnc(N)nc1-c1c[nH]c3ccc(F)cc13)cn2C | 59.5% (inactive)
27 | C#CCN(C)CCCOc1ccc(NCc2ccc(/C=C/C(=O)NO)cc2)cc1Cl | 11.9% (inactive)
28 | CC(Nc1ncnc2ccc(-c3cnc(N)nc3)cc12)c1ccccc1 (stereo not given) | 48% (inactive)
29 | COc1ccc(-c2nc(C#N)c(N3CCC(S(=O)(=O)N4CCOCC4)CC3)o2)cc1 | 106% (inactive)
30 | O=C(COc1ccc(/C=C2\C(=O)Nc3ccc(Cl)cc32)cc1)Nc1ccc(Cl)cc1 | 60.1% (inactive)
31 | C#C[C@]1(O)CC[C@H]2[C@@H]3CC=C4c5sc(N(C)c6ccccc6)nc5CC[C@]4(C)[C@H]3CC[C@@]21C | 82% (inactive)
32 | O=C1[C@@H]2Cc3c([nH]c4ccccc34)[C@H](c3ccc(Cl)cc3)N2C(=O)CN1C1CCN(Cc2ccccc2)CC1 | 64.4% (inactive)
33 | O=S(=O)(NCCCNc1nccc(-c2[nH]c(-c3ccccc3)nc2-c2ccc(F)c(O)c2)n1)c1cccc2ccccc12 | 54.3% (inactive)
34 | CC1(C)CC[C@]23CC[C@]4(C)[C@H](CC[C@@H]5[C@@]6(C)CC[C@H](N)C(C)(C)[C@@H]6CC[C@]54C)[C@H]2[C@H]1OC3 | 85.6% (inactive)
35 | CC1CC(=O)C2=C(C1)Nc1ccc(Br)cc1CC2c1c[nH]c2ccc(Br)cc12 (stereo not given) | 66.2% (inactive)
36 | Oc1[nH]c2ccc(Cl)cc2c1N=Nc1nc(N=Nc2c(O)[nH]c3ccc(Cl)cc23)nc(N2CCOCC2)n1 | 50.1% (inactive)
37 | CC(C)(O)c1cncc(-c2ccc3ncc(C#N)c(N4CCc5cc(F)c(Cl)cc54)c3c2)c1 | 11.1% (inactive)
38 | NS(=O)(=O)c1ccc(Nc2nc(N/N=C/C=C/c3ccccc3)nc(Nc3ccccc3)n2)cc1 | 50% (inactive)
39 | NS(=O)(=O)c1ccc(Nc2nc(N/N=C/c3ccc4c(c3)OCO4)nc(Nc3ccccc3)n2)cc1 | 49.7% (inactive)
40 | Brc1ccc(-c2cc(-c3ccc4c(c3)OC=CO4)n[nH]2)s1 | 96.4% (inactive)
